High-throughput results (PubChem BioAssay)
Shown are actives, neighbours in structure and some others; about 5.9% of the full set was active somewhere.
GLP-1R inv ag – GLP-1 receptor (human) inverse agonism. 1.6% of 410,000 active. HEK293 GLP-1R CRE-luciferase, luminescence, 24 h; GLP-1R form is constitutively active. Potency, µM (highest dose often 38.3 µM), for the others: at the highest dose activity change, negative = inhibition, usual class: inhibitors; note: % is set by controls: 0 for no effect and ±100 for the full control effect; nearly all actives have a fitted effect of over 55% in size
Target sequence (P43220 whole entry, looked up): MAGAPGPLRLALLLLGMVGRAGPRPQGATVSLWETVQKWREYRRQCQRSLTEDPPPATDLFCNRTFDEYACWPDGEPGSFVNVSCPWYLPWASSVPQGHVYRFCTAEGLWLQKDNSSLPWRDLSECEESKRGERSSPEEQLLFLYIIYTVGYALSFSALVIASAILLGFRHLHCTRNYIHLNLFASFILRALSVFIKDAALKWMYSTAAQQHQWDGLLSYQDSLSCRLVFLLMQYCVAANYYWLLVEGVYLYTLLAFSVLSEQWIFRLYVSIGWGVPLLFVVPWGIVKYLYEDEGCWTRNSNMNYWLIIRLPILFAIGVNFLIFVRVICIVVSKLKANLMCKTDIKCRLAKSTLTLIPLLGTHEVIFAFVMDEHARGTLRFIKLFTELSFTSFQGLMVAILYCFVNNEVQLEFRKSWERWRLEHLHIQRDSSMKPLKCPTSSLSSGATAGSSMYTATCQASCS
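qHTS in 1536-well format: reporter HEK293 cells expressing constitutive GLP-1R activity in DMEM + 10% Nu serum, 24 hr with compounds at 37 deg C, luminescence read after 12 min with detection reagent.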
GLP1R cytotox – cytotoxicity counter-screen for GLP-1 receptor inverse agonists | 0.13% of 410,000 active | AID 624418 | HEK293 cAMP-luciferase reporter cells, luminescence, 24 h | Potency, µM (series often up to 38.3 µM), inactives show at the highest dose activity change, negative = inhibition, hits mostly inhibitors;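 note: loss of luciferase light is scored as toxicity; % is set by controls: 0 for no effect and ±100 for the full control effect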
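To flag toxic compounds, the library was rerun on cells for 24 hr at 37 deg C and 5% CO2. Viability-linked luminescence was captured 12 min after adding luciferase detection reagent.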
GLP-1R agonist – GLP-1 receptor (human) agonism. HEK293 GLP-1R CRE-luciferase, luminescence, 4-6 h; cells express a hypersensitive GLP-1R form. Potency, µM (highest dose often 45.6 µM), for the others: at the top dose activation, actives largely listed as activators. 0.007% of 380,000 active. AID 624172; note: % of control where 0% means no effect
Gal4-VP16 FLuc – inhibits Gal4-VP16 luciferase reporter, ROR gamma counter-screen | 3.5% of 310,000 active | Potency, µM (series often up to 53.6 µM), for the others: top-dose activity, negative = inhibition, usual class: inhibitors | AID 2546 | Drosophila S2 Gal4-VP16 UAS-luciferase, luminescence, 20 h;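 note: Gal4-VP16 expression switched on by copper sulfate through the metallothionein promoter; % is set by controls: 0 for no effect and ±100 for the full control effect; nearly all actives have a fitted effect of over 50% in size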
RORgamma inh – inhibitors of mouse ROR gamma transcriptional activity; Drosophila S2 Gal4-RORgamma UAS-luciferase reporter, 20 h; Potency, µM (doses to about 53.6 µM), for inactives: at the top dose activity change, negative = inhibition, hits mostly inhibitors; 5.4% of 310,000 active; AID 2551; note: % is set by controls: 0 for no effect and ±100 for the full control effect; nearly all actives have a fitted effect of over 60% in size
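Luciferase reporter read in Schneider cells carrying Gal4-RORγ (mouse) and UAS-Photinus luciferase; cells given compound 1 h before 700 uM copper sulfate induction, then incubated 20 h at ambient temperature.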
* marks the source's active call; other numbers are inactive results; ? = inconclusive; / = no result shown; [ ] = dose if it differs, or a comment. Calls come from the whole dose curve; as a rule, active = well fitted curve in the direction sought with a large enough effect; inconclusive = small, poorly fitted or top-dose-only effect, or another doubt; inactive = no such curve, though single readings can be large; an effect the other way counts as inactive or inconclusive. Potency is the fitted concentration of half-maximal effect.

SMILES	GLP-1R inv ag	GLP1R cytotox	GLP-1R agonist	Gal4-VP16 FLuc	RORgamma inh
O=C(c1ccc(CS(=O)c2cccc(Cl)c2)o1)N1CCOCC1 (stereo not drawn)	-14%	7%	3%	-1%	8%
CN(C)C1CCc2[nH]c3ccc(NC(=O)c4ccc(F)cc4)cc3c2C1 (stereo not drawn)	/	/	/	2%	-5%
CCOC(=O)c1c(C)[nH]c(CCC(=O)Nc2ccc(N(CC)CC)cc2C)c1C	?	14%	/	/	/
COc1ccc2c(c1)c1nc3ccccc3nc1n2Cc1ccc(OC)c(OC)c1	-4%	-18%	16%	?	?
CCCCCCCCCCOC(=O)Cn1c(COc2ccccc2)[n+](C)c2ccccc21	?	?	4%	?	?
N/C(=N\OC(=O)c1cc([N+](=O)[O-])ccc1Cl)c1ccccn1	3%	-60%	5%	?	4µM*
CC(C)(C)c1ccc(CN(Cc2ccccc2)C(c2ccccn2)c2nnnn2C(C)(C)C)cc1 (stereo not drawn)	3.2µM*	15%	-11%	-12%	-8%
CCOC(=O)c1ccc(NC(=O)c2nc[nH]c2C(=O)NC)cc1	52%	10%	-5%	-28%	10µM*
CC(C)C[C@@H](C(=O)NCc1ccco1)N1C(=O)N2CCc3c([nH]c4ccccc34)[C@@]2(C)C1=O	10µM*	4%	-1%	-3%	?
Fc1ccccc1Cn1c(-c2ccccc2)nc2ccccc21	?	-18%	/	/	/
O=C(Nc1ccccc1O)c1cc(S(=O)(=O)N2CCCC2)ccc1Cl	?	3%	/	/	/
CCCCN(C)CCn1c(=S)[nH]c2cc(OCC)c(OCC)cc2c1=O	-6%	-4%	-2%	?	11µM*
O=C(CNC(=O)c1ccccc1)OCc1cc(=O)n2nc(C3CC3)sc2n1	9%	1%	/	/	/
CCCn1c(=O)c(-c2nc3ccccc3[nH]2)c(O)c2ccccc21	17%	4%	1%	2µM*	0.5µM*
CC(=O)Nc1ccn(C2OC(C(COC(C)=O)NC(=O)C(Cc3ccccc3)NC(=O)OC(C)(C)C)C(OC(C)=O)C2OC(C)=O)c(=O)n1 (stereo not drawn)	/	/	/	1%	3%
CS(=O)(=O)c1ccc(C(=O)OCc2nnc(-c3ccccc3)o2)cc1[N+](=O)[O-]	?	?	-6%	13µM*	16µM*
C/C(Cn1nnc([N+](=O)[O-])n1)=N\NC(=O)c1ccc(O)cc1O	9%	4%	-12%	2.8µM*	0.5µM*
Cc1c(Cl)sn(-c2ccc(Cl)cc2)c1=O	?	?	8%	2.8µM*	1.6µM*
CCc1cccc(NC2c3ccccc3C(=O)N2c2ccc(C)cn2)c1 (stereo not drawn)	13µM*	28%	0%	16%	20%
O=C(CSc1nc2c([nH]c3ccccc32)c(=O)n1-c1ccccc1)NCc1ccc(F)cc1	5%	-8%	/	/	/
COc1ccc(C(=O)NCC(c2ccco2)S(=O)(=O)c2ccc(F)cc2)cc1 (stereo not drawn)	-5%	5%	/	/	/
Cc1ccc(-n2nc(-c3ccc(F)cc3)c3cnc4cc5c(cc4c32)OCO5)cc1C	8%	3%	0%	/	/
CC(CCCC(C)(C)O)NC(=O)c1cc(COc2ccc3ncccc3c2)on1 (stereo not drawn)	-19%	-1%	10%	5.6µM*	7.9µM*
O=S(=O)(Nc1ncccn1)c1ccc(NC(=S)Nc2cccc(Cl)c2)cc1	/	/	/	?	11µM*
CCc1ccc(NC(=S)NCc2ccccc2)cc1	11%	25%	0%	?	2.2µM*
SMILES	GLP-1R inv ag	GLP1R cytotox	GLP-1R agonist	Gal4-VP16 FLuc	RORgamma inh
N#C/C(=C\c1cccc([N+](=O)[O-])c1)C(=O)NCc1ccc(Cl)cc1	?	5%	7%	18µM*	?
COc1cc(Cl)c(C)cc1Nc1nc2ccccc2n2cnnc12	-8%	9%	/	/	/
COc1ccccc1N1CCN(c2ncnc3c2cnn3-c2cccc(Cl)c2)CC1	3%	10%	/	/	/
Cc1ccc(N2CC(c3nnc(Cc4ccc(F)cc4Cl)o3)CC2=O)cc1 (stereo not drawn)	-9%	0%	/	/	/
CCCCC1(COC(=O)CCC(=O)O)C(=O)N(c2ccccc2)N(c2ccccc2)C1=O	-1%	0%	2%	-9%	14%
CCNC(=S)N(CCc1ccc(S(N)(=O)=O)cc1)C1CC(=O)N(c2ccccc2)C1=O (stereo not drawn)	?	-1%	13%	-14%	12%
Cc1ccc(CCNC(=O)C2CCN(S(=O)(=O)c3ccc4c(ccn4C)c3)CC2)cc1	?	-9%	/	/	/
COc1ccc2[nH]cc(CCNc3ncncc3-c3ccccc3C)c2c1	/	/	/	?	47%
CCOC(=O)c1ccc(N2C(=O)c3[nH]nc(-c4ccc(C)cc4)c3C2c2cccc(F)c2)cc1 (stereo not drawn)	10µM*	-40%	-8%	/	/
O=C1OC(/C(=C\Nc2ccc(F)cc2F)[N+](=O)[O-])c2ccccc21 (stereo not drawn)	16%	-23%	0%	?	14µM*
CC(C)OCC(O)CCc1n[nH]c(=S)n1-c1ccccc1 (stereo not drawn)	16%	-7%	12%	1%	1%
O=C(Nc1cccc(F)c1)c1oc2ccccc2c1NC(=O)C12CC3CC(CC(C3)C1)C2	10%	14%	0%	/	/
Cc1ccc(C)c(S(=O)(=O)Nc2cc(SCC(=O)O)c(O)c3ccccc23)c1	-21%	-27%	-11%	14µM*	-30%[10 µM]
Cc1ccc(C)c(-c2csc(-c3c(N)c(C(=O)c4ccc5c(c4)OCO5)n4ccccc34)n2)c1	13%	13%	/	/	/
CO[C@@H]1COC(=O)C/C=C\[C@H](C)COC(=O)[C@H](C)NC(=O)C/C=C\[C@H]1C	/	/	/	1%[10 µM]	-11%[10 µM]
CCCCn1c(Cc2ccccc2)n[nH]c1=S	0%	-19%	-4%	-24%[0.365 µM]	?
Cc1cc(C2C(C#N)=C(N)Oc3n[nH]c(C)c32)c(C)s1 (stereo not drawn)	-24%	-3%	-28%	11µM*	10µM*
CC1(C)O[C@H]2[C@@H](O1)[C@@H](C(=O)Nc1cc(F)ccc1F)O[C@@H]1OC(C)(C)O[C@@H]12	11%	7%	/	/	/
COC(CNC(=O)CNC(=S)N(Cc1ccccc1)Cc1cccs1)OC	-28%	-4%	0%	0%	-4%
CC(C)C[C@H](NC(=O)c1[nH]cnc1C(=O)N[C@@H](C)C(=O)OC(C)(C)C)C(=O)OC(C)(C)C	?	-26%	5%	?	6.3µM*
Cc1[nH]nc2c1C(C1CC=CCC1)C(C#N)=C(N)O2 (stereo not drawn)	-12%	-26%	-26%	11µM*	6.3µM*
COCCCn1c(=S)[nH]c2c(sc3ccccc32)c1=O	8%	-5%	0%	?	1.3µM*
COc1ccc2c(c1)C(=O)[C@@H](OC(=O)Nc1ccc(C)c(Br)c1)[C@H](c1ccc(OC)c(Br)c1)O2	/	/	/	-17%	22%
O=C(Nc1ccccc1Sc1ccccc1)c1ccccc1	11µM*	22%	5%	15%	-44%
CCC1=NN2C(=N)/C(=C\c3cccn3-c3ccc(Cl)cc3)C(=O)N=C2S1	8%	?	0%	-7%	?
CC1=C/C(=N\N=C2\NC(=O)C(CC(=O)Nc3ccccc3)S2)CC(C)(C)C1 (stereo not drawn)	?	?	4%	?	1.6µM*
